# Only a selection was taken, and the strongest signals are over-represented in it overall.
# B1: SSR2 (Sclerotium rolfsii) (protein)
# chain: MVYKITVRVYQTNPDAFFHPVEKTVWKYANGGTWSITDDQHVLTMGGSGTSGTLRFHADNGESFTATFGVHNYKRWCDIVTNLAADETGMVINQQYYSQKNREEARERQLSNYQVKNAKGRNFQIVYTEAEGNDLHANLIIG
# Key:
# Assay in all cases: glycan array binding signal (z-score within array); higher = stronger binding
# Settings in all cases: glycan notation: IUPAC condensed, linker removed
# [1] = biological target: Fuc(a1-2)Gal(b1-3)GalNAc(b1-4)[Neu5Ac(a2-3)]Gal(b1-4)Glc
# Method in brief: (§1)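 Glycan array binding is given as a within-array Z-score, which can be read as non-binding when negative. The arrays, 3228 of them, came from the Consortium for Functional Glycomics database and were retained only where the protein sequence was available. Z-scores were averaged across arrays of the same protein sequence at different concentrations or buffers and across linkers.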
# [2] = biological target: Fuc(a1-2)Gal(b1-4)GlcNAc(b1-3)Gal(b1-4)GlcNAc(b1-2)Man(a1-3)[Fuc(a1-2)Gal(b1-4)GlcNAc(b1-3)Gal(b1-4)GlcNAc(b1-2)Man(a1-6)]Man(b1-4)GlcNAc(b1-4)GlcNAc
# Method in brief: as §1
# [3] = biological target: Fuc(a1-2)Gal(b1-4)[Fuc(a1-3)]GlcNAc(b1-3)Gal(b1-4)[Fuc(a1-3)]GlcNAc(b1-3)Gal(b1-4)[Fuc(a1-3)]GlcNAc
# Method in brief: as §1
# [4] = biological target: Fuc(a1-2)[Gal(a1-3)]Gal(b1-4)GlcNAc(b1-3)GalNAc
# Method in brief: as §1
# [5] = biological target: Fuc(a1-2)[Gal(a1-3)]Gal(b1-4)GlcNAc(b1-3)[Fuc(a1-2)[Gal(a1-3)]Gal(b1-4)GlcNAc(b1-6)]GalNAc
# Method in brief: as §1
# [6] = biological target: Fuc(a1-2)[GalNAc(a1-3)]Gal(b1-4)GlcNAc(b1-2)Man
# Method in brief: as §1
# [7] = biological target: Fuc(a1-2)[GalNAc(a1-3)]Gal(b1-4)GlcNAc(b1-6)GalNAc
# Method in brief: as §1
# [8] = biological target: Fuc(a1-3)[Gal3S(b1-4)]GlcNAc6S
# Method in brief: as §1
# [9] = biological target: Fuc(b1-3)GlcNAc
# Method in brief: as §1
# [10] = biological target: Gal(a1-3)Gal(b1-4)GlcNAc
# Method in brief: as §1
# [11] = biological target: Gal(a1-4)Gal(b1-4)GlcNAc(b1-3)Gal(b1-4)Glc
# Method in brief: as §1
# [12] = biological target: Gal(b1-3)GalNAc(a1-3)[Fuc(a1-2)]Gal(b1-4)Glc
# Method in brief: as §1
# [13] = biological target: Gal(b1-3)GalNAc(a1-3)[Fuc(a1-2)]Gal(b1-4)GlcNAc
# Method in brief: as §1
# [14] = biological target: Gal(b1-3)GlcNAc(a1-3)Gal(b1-4)GlcNAc
# Method in brief: as §1
# [15] = biological target: Gal(b1-3)GlcNAc(b1-2)[Gal(b1-3)GlcNAc(b1-6)]Man(a1-6)[Gal(b1-3)GlcNAc(b1-2)Man(a1-3)]Man(b1-4)GlcNAc(b1-4)GlcNAc
# Method in brief: as §1
# [16] = biological target: Gal(b1-3)[Fuc(a1-4)]GlcNAc(b1-2)Man
# Method in brief: as §1
# [17] = biological target: Gal(b1-3)[Fuc(a1-4)]GlcNAc(b1-3)Gal(b1-3)[Fuc(a1-4)]GlcNAc
# Method in brief: as §1
# [18] = biological target: Gal(b1-4)Gal
# Method in brief: as §1
# [19] = biological target: Gal(b1-4)GalNAc(a1-3)[Fuc(a1-2)]Gal(b1-4)GlcNAc
# Method in brief: as §1
# [20] = biological target: Gal(b1-4)GlcNAc(b1-2)Man(a1-3)[Gal(b1-4)GlcNAc(b1-2)Man(a1-6)][GlcNAc(b1-4)]Man(b1-4)GlcNAc(b1-4)[Fuc(a1-6)]GlcNAc
# Method in brief: as §1
# [21] = biological target: Gal(b1-4)GlcNAc(b1-2)Man(a1-3)[GlcNAc(b1-4)][Gal(b1-4)GlcNAc(b1-2)Man(a1-6)]Man(b1-4)GlcNAc(b1-4)GlcNAc
# Method in brief: as §1
# [22] = biological target: Gal(b1-4)GlcNAc(b1-2)Man(a1-6)[GlcNAc(b1-2)Man(a1-3)]Man(b1-4)GlcNAc(b1-4)GlcNAc
# Method in brief: as §1
# [23] = biological target: Gal(b1-4)GlcNAc(b1-2)[Gal(b1-4)GlcNAc(b1-6)]Man(a1-6)[GlcNAc(b1-4)][Gal(b1-4)GlcNAc(b1-2)[Gal(b1-4)GlcNAc(b1-4)]Man(a1-3)]Man(b1-4)GlcNAc(b1-4)[Fuc(a1-6)]GlcNAc
# Method in brief: as §1
# [24] = biological target: Gal(b1-4)GlcNAc(b1-3)Gal(b1-4)GlcNAc(b1-2)[Gal(b1-4)GlcNAc(b1-3)Gal(b1-4)GlcNAc(b1-6)]Man(a1-6)[Gal(b1-4)GlcNAc(b1-3)Gal(b1-4)GlcNAc(b1-2)Man(a1-3)]Man(b1-4)GlcNAc(b1-4)[Fuc(a1-6)]GlcNAc
# Method in brief: as §1
# [25] = biological target: Gal(b1-4)GlcNAc(b1-3)GalNAc
# Method in brief: as §1
# [26] = biological target: Gal3S(b1-3)GalNAc
# Method in brief: as §1
# [27] = biological target: Gal4S(b1-4)GlcNAc
# Method in brief: as §1
# [28] = biological target: Gal6P(b1-4)GlcNAc
# Method in brief: as §1
# [29] = biological target: GalNAc(b1-4)GlcNAc6S
# Method in brief: as §1
binder,measurement,setting,value
B1,glycan array binding signal (z-score),[1],-0.282
same,glycan array binding signal (z-score),[2],-0.273
same,glycan array binding signal (z-score),[3],-0.294
same,glycan array binding signal (z-score),[4],-0.285
same,glycan array binding signal (z-score),[5],-0.277
same,glycan array binding signal (z-score),[6],-0.275
same,glycan array binding signal (z-score),[7],-0.297
same,glycan array binding signal (z-score),[8],-0.279
same,glycan array binding signal (z-score),[9],-0.269
same,glycan array binding signal (z-score),[10],-0.292
same,glycan array binding signal (z-score),[11],-0.285
same,glycan array binding signal (z-score),[12],3.93
same,glycan array binding signal (z-score),[13],2.96
same,glycan array binding signal (z-score),[14],-0.278
same,glycan array binding signal (z-score),[15],-0.286
same,glycan array binding signal (z-score),[16],-0.286
same,glycan array binding signal (z-score),[17],-0.272
same,glycan array binding signal (z-score),[18],-0.288
same,glycan array binding signal (z-score),[19],-0.279
same,glycan array binding signal (z-score),[20],-0.287
same,glycan array binding signal (z-score),[21],-0.259
same,glycan array binding signal (z-score),[22],3.34
same,glycan array binding signal (z-score),[23],-0.266
same,glycan array binding signal (z-score),[24],-0.229
same,glycan array binding signal (z-score),[25],-0.281
same,glycan array binding signal (z-score),[26],4.27
same,glycan array binding signal (z-score),[27],-0.297
same,glycan array binding signal (z-score),[28],-0.287
same,glycan array binding signal (z-score),[29],-0.294
